Screens as filed in PubChem BioAssay.
This excerpt belongs to a sample that is enriched for hits.
Tgondii IFNg – blocks Toxoplasma gondii growth in the presence of IFN-gamma; AID 1259416; 69,000 tested, 3.8% active; Toxoplasma gondii growth in IFN-gamma-treated host cells; active compounds read low; activity change, negative = inhibition, % (concentration not given with the values); in the data active = activity change below about -70%, passing the limit was not always enough;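 also: host cells are HeLa cells infected with Toxoplasma gondii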
An asterisk follows results filed as active; i = inactive; ! = not active in a repeat.

SMILES	Tgondii IFNg
FC(F)Oc1cccc(CN2CCC(OCc3cccnc3)CC2)c1	-2
CCN1CCCC1CNC(=O)c1ccc2c(c1)[nH]c(=O)n2Cc1ccc(OC)cc1 (centres undefined)	-30
COc1ccc(-c2nc(C3CCN(S(=O)(=O)C(F)(F)F)CC3)cc3c2ncn3C)cc1	-5
CC1CCN(c2ncnc3c2cnn3CC(=O)NCc2ccccc2)CC1	-101*
CC[C@]1(O)CC2CN(CCc3c([nH]c4ccccc34)[C@@](C(=O)OC)(c3cc4c(cc3OC)N(C)[C@H]3[C@@](O)(C(=O)OC)[C@H](OC(C)=O)[C@]5(CC)C=CCN6CC[C@]43[C@@H]65)C2)C1 (some centres undefined)	-82*
CN(C)C1CCCN(C(=O)CCc2ccccc2Cl)CC1 (centres undefined)	4
COc1cc(OC)cc(C(=O)NCCc2csc(-c3cccc(F)c3)n2)c1	30
COCC(=O)N1CCC2(CC1)C(=O)N(Cc1cccnc1)CCN2C	0
CC(C)NC(=O)N1CCN(c2ccc3ccc(C(=O)NCC4CC4)cn23)CC1	-3
CCN1CCN(Cc2cc(C(=O)N(C)Cc3ccsc3)no2)CC1	17
Cc1cc(F)ccc1NC(=O)Cn1c(=O)cc(C(=O)N2CCOCC2)c2ccccc21	9
CSc1nc(Cl)c(-c2ccccc2)c(N2CCN(C(=O)C3CCCO3)CC2)n1 (centres undefined)	-35
Cc1cc(C)n(C(C(=O)NC2=NS(=O)(=O)c3ccccc32)C(C)C)n1 (centres undefined)	-7
COc1cc(NC(=O)N2CCc3nc(-c4ccc(C)cc4)sc3C2)cc(OC)c1	31
CC1CCN(S(=O)(=O)c2ccc3c(ccc(=O)n3CC(=O)Nc3cccc(F)c3)c2)CC1	-81*
COc1ccc(-c2cc(=S)sc(N)c2C#N)cc1OC	65
CCC(C)NCCOc1ccc(C(C)(C)c2ccccc2)cc1 (centres undefined)	-7
Cn1cccc1C(=O)N1CCc2c(CN3CCCC3)nn(C)c2C1	-36
CCn1nc(C(C)C)cc1-c1n[nH]c(Cc2ccccc2)n1	-52
CCC(CC)n1ncc(C)c1NC(=O)CCc1c(C)[nH]c2ccccc2c1=O	-17
COc1ccc(N2CCN(C(=O)c3cc4cccnc4n(Cc4ccccc4F)c3=O)CC2)cc1	12
O=c1[nH]c(=O)n([C@H]2C[C@H](O)[C@@H](CO)O2)cc1C(F)(F)F	-77*!
CCn1ncnc1C1CC(=O)Nc2cc3c(cc21)CCc1ccccc1N3 (centres undefined)	-6
COCCN1C(=O)CCc2cc(NS(=O)(=O)c3ccc(C(F)(F)F)cc3)ccc21	1
Cn1cccc1C(=O)N1CCC2(CCC(OCCO)c3ccccc32)CC1 (centres undefined)	-4
SMILES	Tgondii IFNg
Cc1cccc(-c2nc(C)c(CCNC(=O)C(=O)Nc3c(C)cccc3C)s2)c1	11
CC(NC(=O)c1cc2cc(S(=O)(=O)N(C)C)ccc2n1Cc1ccncc1)c1ccccc1 (centres undefined)	112
CNC(=O)c1ccc(-c2ccc(CNC(=O)COC)cc2)nc1C	-74*
Cc1nc2ccccc2nc1CSCc1ccco1	41
Brc1ccc2[nH]c3c(c2c1)CCCC3NCc1ccccc1 (centres undefined)	-98*
CCN1c2cc(C)ccc2-n2cccc2C12CCN(S(=O)(=O)c1cc(Cl)ccc1OC)CC2	-106*
C(=C\c1ccccc1)/CN1CCN(C(c2ccccc2)c2ccccc2)CC1	14
CCOC(=O)c1nc(N2CCN(c3cc(C)ccc3C)CC2)c2ccccc2n1	-46
CCc1ccc(CNc2nc(-c3ccc(Cl)cc3)nc3ccccc23)cc1	-62
COCCNC(=O)c1ccc(-c2nc(CN3CCc4ccccc43)c(C)o2)cc1	160
C=CCNC(=O)c1ccc(-c2cnc3ccccc3c2)o1	-82*
Fc1cccc2c(OC3CCN(Cc4ccccc4)CC3)cc(C(F)(F)F)nc12	-94*
CN1Cc2ccccc2CC1Cn1ccnc1-c1ccc(CO)o1 (centres undefined)	-5
OC(CN1CCOCC1)c1ccc(-c2cccc3ccnn23)cc1 (centres undefined)	-17
COc1ccc(-c2nc3sc4c(c3c(=O)[nH]2)CCCC4)cc1	-87*
O=C(NCCc1csc(-c2ccc(F)cc2)n1)c1cccc(F)c1	-90*
COCCN1C(=O)CCc2cc(NS(=O)(=O)c3cccc(OC)c3)ccc21	1
CCCCOC(=O)c1ccc(NC(=O)Nc2ccc(Cl)c(Cl)c2)cc1	-62
COCCN1C(=O)CCc2cc(NS(=O)(=O)c3ccc4c(c3)CCC4)ccc21	-63
Cc1ccc(CN(Cc2cc3cccc(C)c3[nH]c2=O)C(=O)c2ccco2)cc1	-79*
CCCN1C(=O)CCc2cc(NC(=O)c3ccc(C(C)C)cc3)ccc21	-106*
Oc1ccc(OCc2ccccc2)cc1	-33
COC(=O)c1c(NCC(C)C)c2cccc(Cl)c2[nH]c1=O	-7
Cc1cccnc1CC(C)Nc1cc(N2CCOCC2)nc(N)n1 (centres undefined)	6
CC(C)C(NC(=O)C1CCNCC1)c1nnc2n1CCNCC2 (centres undefined)	-1
SMILES	Tgondii IFNg
CN1CC[C@@]2(C(=O)N3CCOCC3)CCN(S(C)(=O)=O)CC[C@H]12	8
CN1C(=O)c2cc(NC(=O)c3cccc(F)c3)ccc2OC[C@H]2O[C@@H](CC(=O)NCC3CCCCC3)CC[C@H]21	-77*!
Nc1nc(C(=O)O)c(-c2ccc(Cl)cc2)s1	20
CCN(CC)c1ncnc2c1cnn2CC(=O)Nc1cc(C)ccc1C	-21
O=C(O)CN1CC[C@H]2CN(C(=O)c3ccsc3)CCO[C@@H]2C1	-1
COc1ccc(Cl)c(OC)c1C(=O)NC(=O)Nc1c(C)cccc1C	87
CCC(=O)O[C@]1(C(=O)CO)CC[C@H]2[C@@H]3CCC4=CC(=O)CC[C@]4(C)[C@H]3CC[C@@]21C	1
Cc1nn(-c2ccc(NC(=O)c3cccnc3)cc2)c(C)c1Cl	17
CC(=O)NCc1csc(C2CCCN(S(=O)(=O)c3ccc(F)cc3F)C2)n1 (centres undefined)	9
CCOC(=O)c1cc(NC(=O)c2ccc(F)c(Cl)c2)ccc1Oc1cncc(Cl)c1	-90*
CC(C)NS(=O)(=O)c1ccc(NC(=O)c2cc(-c3ccncc3)nc3ccccc23)cc1	-33
O=C(c1cc2cccnc2n(Cc2ccccc2F)c1=O)N1CCCC1	68
COCC(=O)N1C[C@H](C)[C@@H](OC)CN(C)C(=O)c2ccc(NC(=O)Nc3cccc(F)c3)cc2OC[C@@H]1C	-35
COc1ccc(CNC(=O)Cn2c(N)nc(C)c(C)c2=O)cc1	-29
Cc1ccc(S(=O)(=O)NCc2ccccc2)cc1	14
CN1CCC2(CC1)CN(Cc1cccn1-c1ncccn1)CCCN2C	2
Cc1nc(CNC(=O)c2cc(C3CC3)[nH]n2)nc2c1CCCC2	3
COc1ccc(CNC(=O)Cn2c(=O)cc(-c3nc(C4CC4)no3)c3ccccc32)cc1	14
